Screens: PubChem BioAssay, several laboratories
Shown are actives, neighbours in structure and some others; about 10% of the full set was active somewhere.
PTEN del growth = PTEN-deleted cell growth suppression. viability, % at 10 µM. actives 1.2% (n = 140,000). AID 827. HCT116 PTEN-null viability, CellTiter-Glo, 60 h; stronger effect = lower value;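 active = viability at or below a set limit, 4 SD under the median of all tested compounds, cut at about 3.7% in these data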;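 also: PTEN knockout HCT116 line with beta catenin targeted HCT116 as companion control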
bCat KO growth = beta-catenin-lacking colon tumor cell growth suppression; viability, % at 10 µM; actives 1.5% (n = 140,000); HCT116 beta-catenin knockout viability, CellTiter-Glo, 60 h; stronger effect = lower value;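 active = viability at or under a set limit, the compound median less 4 SD, cut at about 6% in these data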;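 also: 0% = Hyamine 1622 control at 20 µM and 100% = untreated cell control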
p97 ATPase inh = human p97 ATPase inhibition; AID 1481; P55072; recombinant p97 ATPase, Kinase-Glo ATP luminescence, 3 h; actives 0.42% (n = 220,000); inhibition, % at 8 µM; in the data active = inhibition above about 15%;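 also: 0% = DMSO vehicle and 100% = wells lacking enzyme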
L major viab = Leishmania major promastigote growth inhibition | inhibition, % at 10 µM | actives 9% (n = 200,000) | Leishmania major promastigotes, resazurin fluorescence viability; in the data active = inhibition above about 50%;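 also: promastigotes grown with compound for 44 hours at 28 °C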
Insulin prom inh = TRM-6 insulin promoter activity inhibition; TRM-6 cells (human fetal islet line), insulin promoter-eGFP reporter, imaging; reporter expression induced with tamoxifen; inhibition, % at 2 µM; actives 0.9% (n = 130,000); AID 1273;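 active = inhibition above the mean plus 3 SD, with well images judged a real hit on visual review, cut at about 60% in these data, passing the limit was not always enough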
ROMK mod = human ROMK K+ channel modulation, primary screen. P48048. Tet-inducible ROMK, thallium flux fluorescence; actives lie on both sides. B-score at 10 µM. actives 2% (n = 130,000). AID 1918;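 active = signal ratio slope over the read window, or its plate-corrected B-score, at least 3 SD from the plate mean, either direction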;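 also: B-score of the F/F0 ratio slope over 7 to 12 s after thallium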
Target sequence (P48048 whole entry, looked up): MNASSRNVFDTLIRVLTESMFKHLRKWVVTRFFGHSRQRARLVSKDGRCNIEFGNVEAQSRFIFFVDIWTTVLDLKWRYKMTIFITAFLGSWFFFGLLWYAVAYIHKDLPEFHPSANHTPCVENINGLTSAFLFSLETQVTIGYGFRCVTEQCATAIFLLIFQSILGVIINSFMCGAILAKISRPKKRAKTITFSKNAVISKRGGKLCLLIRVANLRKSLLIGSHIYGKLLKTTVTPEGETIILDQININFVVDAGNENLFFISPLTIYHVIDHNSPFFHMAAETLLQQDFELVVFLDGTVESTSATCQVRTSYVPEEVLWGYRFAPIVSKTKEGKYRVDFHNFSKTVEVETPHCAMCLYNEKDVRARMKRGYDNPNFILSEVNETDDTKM
Active calls of the source: *; · = no result given.

SMILES | PTEN del growth | bCat KO growth | p97 ATPase inh | L major viab | Insulin prom inh | ROMK mod
CCCCc1ccc(NC2=NCC(=O)N2CCc2ccccc2)cc1 | · | · | 1 | -4 | · | 1.1
Cc1ccc(S(=O)(=O)c2cc3ccccc3nc2N)cc1 | · | · | 4 | 6 | · | 0.76
CCN(CC)S(=O)(=O)c1ccc(C(=O)Nc2nnc(-c3ccco3)o2)cc1 | · | · | 4 | 92* | · | -0.25
COc1cc(/C=N/Nc2nc(=O)[nH]nc2C)cc([N+](=O)[O-])c1O | · | · | -18 | · | · | 0.31
COc1ccc(Nc2c3c(nc4ccccc24)CCCC3)cc1OC | · | · | 1 | 88* | -6 | -0.025
CN(C)CCCCCCCCCCC(=O)/C=N/O | · | · | 2 | 99* | -47 | ·
Cc1cc(=O)[nH]c2c1c(C)nn2-c1ccccc1 | 95 | 94 | 0 | -9 | 61* | -0.27
Cc1nnc(NC(=O)c2ccc(S(=O)(=O)N3CCc4ccccc4C3)cc2)o1 | · | · | -1 | -6 | · | 0.0055
COc1cccc(C2=NO[C@@H]3C(=O)N(c4ccc5c(c4)OCCO5)C(=O)[C@H]23)c1OC | 95 | 114 | 2 | -4 | 80* | 0.26
CN(C)CCn1c(=O)n(Cc2ccco2)c(=O)c2c3c(sc21)CCCCC3 | 74 | 66 | -3 | 88* | -46 | ·
O=C(Nc1ccc(Cl)c(Cl)c1)Nc1nnc(CSc2ccccc2)s1 | 2.6* | 2.2* | 2 | 11 | 33 | 0.77
O=C(CNc1ccccc1)N/N=C/c1ccc2c(c1)OCCO2 | 81 | 94 | 2 | 3 | 31 | ·
CCc1ccc2c(c1)C(c1ccc(N3CCOCC3)cc1)=NNC(c1ccncc1)=N2 | · | · | -2 | 57* | · | 0.39
O=C(NCCSCc1c(F)cccc1Cl)c1ccc(CN2CCOCC2)cc1 | 90 | 83 | -5 | 80* | -17 | -0.68
Oc1[nH]c2ccccc2c1N=Nc1nc2ccccc2s1 | 1.6* | 1.3* | 10 | -1 | · | 0.37
O=C(OCc1nnc(-c2ccccc2)o1)c1cc(Cl)ccc1[N+](=O)[O-] | · | · | -8 | -3 | · | -0.37
CC1CCC(C(C)C)C(OC(=O)CSc2nnc(N)s2)C1 (stereo unspecified) | 80 | 72 | -2 | 64* | -6 | ·
O=C(CN1CCCCCC1)N/N=C/c1cccc(Cl)c1Cl | 94 | 89 | 3 | 62* | -208 | ·
Cc1nn(-c2ccccc2Cl)c(Cl)c1/C=N/Nc1cccc(C(=O)O)c1 | 107 | 99 | -1 | 25 | -33 | ·
N#CCCCCN1CCCC1 | · | · | -3 | · | · | ·
O=C(NCCCN1CCOCC1)c1sc2cc([N+](=O)[O-])ccc2c1Cl | · | · | 0 | 86* | · | 0.98
C=CCNc1nc(S(=O)Cc2ccc(C)cc2)nc2c1CCCC2 (stereo unspecified) | · | · | -5 | 24 | 73* | -0.16
N=c1oc2ccccc2cc1-c1nc(-c2ccccc2)cs1 | 70 | 83 | -2 | -5 | · | 0.49
CCC(C)(C)NC(=O)C1CCN(c2nc(OC)nc(OC)n2)CC1 | · | · | 1 | 6 | · | 0.53
O=C(CCl)N1CCN2C(=O)c3ccccc3C12c1ccc(Cl)cc1 (stereo unspecified) | · | · | 6 | 100* | -12 | -1.7
SMILES | PTEN del growth | bCat KO growth | p97 ATPase inh | L major viab | Insulin prom inh | ROMK mod
CCCN(CCC)CC(O)Cn1cc(/C=C/C(=O)c2ccccc2)c2ccccc21 (stereo unspecified) | · | · | 1 | 69* | · | -1.3
CCN1C(=O)N[C@@H](c2ccc(Br)cc2)C(C(=O)OC)=C1C | 100 | 83 | 11 | 15 | 65* | -0.64
CCCc1nc2ccccc2[nH]1 | 92 | 98 | 7 | 1 | 80* | ·
Cc1nnc2ccc(-c3ccc(NC(=O)c4ccco4)cc3)nn12 | · | · | 5 | -4 | -17 | 0.012
Oc1cccc(/C=N/Nc2ncnc3c2ncn3Cc2ccccc2)c1 | 96 | 75 | 0 | 66* | -17 | 0.68
CNCCOc1ccccc1-c1ccccc1 | 91 | 81 | 3 | 4 | 3 | 0.15
COC(=O)CN1C(=S)N(c2ccc(Cl)cc2)C(=O)C1CC(=O)Nc1ccccc1 (stereo unspecified) | 96 | 94 | 0 | 64* | 22 | -1.3
C/C(=N\NC(=O)Cn1c(-c2ccccn2)nc2ccccc21)c1cccc(O)c1 | · | · | 3 | 4 | 43 | ·
COc1ccc2nc(C)cc(Nc3ccccc3O)c2c1 | · | · | 0 | 59* | -50 | -0.77
O=C(Cc1ccsc1)Nc1ccc(S(=O)(=O)C(F)F)cc1 | · | · | 5 | 4 | · | -1.3
Cc1ccccc1OCCCN1CCCC1 | 92 | 89 | -2 | 41 | · | ·
COc1ccccc1CC(=O)Nc1ccc2c(c1)C(=O)NC2=O | · | · | 2 | 100* | · | -0.55
COC(=O)c1ccccc1NC(=O)C1CC(=O)N(c2ccc(F)cc2)C1 (stereo unspecified) | 87 | 94 | 0 | 4 | 71* | ·
Cc1ccccc1-n1c(C)nnc1SCC(=O)N1CCc2ccccc2C1 | 99 | 104 | 3 | 50* | 11 | ·
OCCNC(=S)c1ccccc1 | · | · | 4 | · | · | ·
Cc1cc(C)cc(NC(=O)Nc2ccccc2N2CCCCC2)c1 | · | · | 4 | · | · | ·
O=C(COC(=O)C1CCCCC1)Nc1ccc(S(=O)(=O)N2CCOCC2)cc1 | · | · | -1 | -6 | 25 | -0.61
O=C(N/N=C/c1ccsc1)c1cc(-c2cccs2)nc2ccccc12 | 38 | 39 | 4 | 20 | · | 1.4
COc1cc(CN2CCCC(CO)(Cc3ccccc3C)C2)cc2c1OCO2 (stereo unspecified) | · | · | -6 | 69* | · | 0.61
COC(=O)N/N=C/c1cc(C)n(-c2ccc(F)cc2)c1C | · | · | 6 | 2 | -8 | ·
Cc1ccccc1CC1(CO)CCCN(Cc2ccc(C#CC(C)(C)O)cc2)C1 (stereo unspecified) | · | · | -5 | 85* | -4 | -0.006
COc1ccc(CCNC(=O)CSCc2ccc(Cl)cc2)cc1OC | 97 | 101 | 1 | 1 | -6 | 0.0046
CCOC(=O)c1c(NC(=O)C2=C(C)NC(=S)NC2c2ccc(F)cc2)sc(C)c1C (stereo unspecified) | 51 | 70 | 2 | 82* | -13 | -0.064
COc1ccc(CC(=O)Nc2ccc(C(=O)Nc3nccs3)cc2)cc1OC | · | · | -1 | 11 | · | -1
Cc1ccc(C)c(NC(=O)C2C(c3ccccc3)C2(Cl)Cl)c1 (stereo unspecified) | 73 | 85 | 0 | 42 | · | 0.59
